From PubChem BioAssay (NCI)
Compounds without any hit were thinned out: in the full panel of roughly 83,000, 20% have a hit.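 Compound tested at a single concentration for 48 hours in 96-well plates; a percent growth value below 10 was scored as active.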 The source made the active and inactive calls.

Legend:
Experiment in all cases: NCI-60 one-dose screen, 48 h (100 = growth as untreated, 0 = no growth, -100 = all killed)
Conditions in all cases: 10 µM
SR leukemia = test system: SR leukemia
RPMI-8226 leukemia = test system: RPMI-8226 leukemia
OVCAR-8 ovarian = test system: OVCAR-8 ovarian
OVCAR-5 ovarian = test system: OVCAR-5 ovarian
OVCAR-4 ovarian = test system: OVCAR-4 ovarian
SK-OV-3 ovarian = test system: SK-OV-3 ovarian
IGROV1 ovarian = test system: IGROV1 ovarian
OVCAR-3 ovarian = test system: OVCAR-3 ovarian
HS 578T breast = test system: HS 578T breast
NCI/ADR-RES ovarian = test system: NCI/ADR-RES ovarian
T-47D breast = test system: T-47D breast
BT-549 breast = test system: BT-549 breast
MDA-MB-435 melanoma = test system: MDA-MB-435 melanoma
SW-620 colon = test system: SW-620 colon
MCF7 breast = test system: MCF7 breast
HCT-116 colon = test system: HCT-116 colon
HCC-2998 colon = test system: HCC-2998 colon
KM12 colon = test system: KM12 colon

Measured: growth

CCCc1nc(C(C)(C)O)c(C(=O)O)n1Cc1ccc(-c2ccccc2-c2nn[nH]n2)cc1
inactive: SR leukemia 85.9% | RPMI-8226 leukemia 104% | OVCAR-8 ovarian 91.7% | OVCAR-5 ovarian 104% | OVCAR-4 ovarian 100% | SK-OV-3 ovarian 106% | IGROV1 ovarian 114% | OVCAR-3 ovarian 117% | HS 578T breast 102% | NCI/ADR-RES ovarian 105% | T-47D breast 82.1% | BT-549 breast 103% | MDA-MB-435 melanoma 106% | SW-620 colon 98.6% | MCF7 breast 98.9% | HCT-116 colon 106% | HCC-2998 colon 110% | KM12 colon 120%

CC[C@@H](C(=O)[C@@H](C)[C@@H](O)[C@H](C)[C@@H]1O[C@@H]([C@@H](CC)C(=O)O)CC[C@@H]1C)C1O[C@]2(C=CC(=O)[C@]3(CC[C@@](C)([C@H]4CC[C@](O)(CC)[C@H](C)O4)O3)O2)[C@H](C)C[C@@H]1C (stereo partly specified)
inactive: SR leukemia 31.3% | OVCAR-8 ovarian 44.4% | OVCAR-5 ovarian 56.1% | OVCAR-4 ovarian 47.7% | SK-OV-3 ovarian 69.1% | IGROV1 ovarian 48.4% | OVCAR-3 ovarian 27.2% | HS 578T breast 30.6% | NCI/ADR-RES ovarian 40% | T-47D breast 26.1% | BT-549 breast 34.2% | MDA-MB-435 melanoma 21% | SW-620 colon 35.2% | MCF7 breast 11.2% | HCT-116 colon 32.6% | HCC-2998 colon 36.1% | KM12 colon 36%
active: RPMI-8226 leukemia 4.99%

COc1ccc(C(c2ccc(OCCN(C)C)cc2)c2cc3ccccc3c3ccccc23)cc1 (stereo unspecified)
inactive: RPMI-8226 leukemia 13.2% | OVCAR-8 ovarian 70.2% | OVCAR-5 ovarian 79.3% | OVCAR-4 ovarian 77.9% | SK-OV-3 ovarian 106% | IGROV1 ovarian 61.7% | OVCAR-3 ovarian 62.6% | HS 578T breast 75.1% | NCI/ADR-RES ovarian 68.1% | T-47D breast 21.8% | BT-549 breast 93% | KM12 colon 19.3%
active: SR leukemia -30.6% | MDA-MB-435 melanoma -25.4% | SW-620 colon -46.6% | MCF7 breast 2.13% | HCT-116 colon -75% | HCC-2998 colon -19.7%

S=C(NCc1ccccc1)NCc1ccccc1
inactive: SR leukemia 98.4% | RPMI-8226 leukemia 100% | OVCAR-8 ovarian 94.7% | OVCAR-5 ovarian 108% | OVCAR-4 ovarian 102% | SK-OV-3 ovarian 99.2% | IGROV1 ovarian 97.4% | OVCAR-3 ovarian 98.5% | HS 578T breast 96.1% | NCI/ADR-RES ovarian 99.5% | T-47D breast 94.6% | BT-549 breast 95.4% | MDA-MB-435 melanoma 101% | SW-620 colon 100% | MCF7 breast 96.3% | HCT-116 colon 97.3% | HCC-2998 colon 111% | KM12 colon 102%

COc1ccc(CCN2CCC(Nc3nc4ccccc4n3Cc3ccc(F)cc3)CC2)cc1
inactive: OVCAR-5 ovarian 34.5% | OVCAR-4 ovarian 22.4% | SK-OV-3 ovarian 44% | IGROV1 ovarian 41.2% | OVCAR-3 ovarian 28.3% | NCI/ADR-RES ovarian 37.7% | BT-549 breast 31.9% | KM12 colon 17.7%
active: SR leukemia -54.6% | RPMI-8226 leukemia -20.2% | OVCAR-8 ovarian -40.4% | HS 578T breast -40.2% | T-47D breast -3.86% | MDA-MB-435 melanoma -91.7% | SW-620 colon -54.8% | MCF7 breast -53.6% | HCT-116 colon -39.4% | HCC-2998 colon -84.6%

O=C(CSc1nnc(-c2ccc(Cl)cc2)o1)Nc1ccc(C(=O)/C=C/c2ccc(Cl)cc2)cc1
inactive: SR leukemia 98.3% | RPMI-8226 leukemia 92.5% | OVCAR-8 ovarian 100% | OVCAR-5 ovarian 110% | OVCAR-4 ovarian 89.3% | SK-OV-3 ovarian 90.6% | IGROV1 ovarian 108% | OVCAR-3 ovarian 103% | HS 578T breast 95.9% | NCI/ADR-RES ovarian 96.4% | T-47D breast 98.6% | BT-549 breast 133% | MDA-MB-435 melanoma 98.1% | SW-620 colon 101% | MCF7 breast 78% | HCT-116 colon 103% | HCC-2998 colon 93.1% | KM12 colon 97.8%

COC(=O)C1(O)NC(=C(C#N)C#N)C(C#N)=C1C(=O)c1ccc(OC)c(OC)c1 (stereo unspecified)
inactive: SR leukemia 89.7% | RPMI-8226 leukemia 90.1% | OVCAR-8 ovarian 92% | OVCAR-5 ovarian 111% | OVCAR-4 ovarian 118% | SK-OV-3 ovarian 98.6% | IGROV1 ovarian 101% | OVCAR-3 ovarian 107% | HS 578T breast 95.9% | NCI/ADR-RES ovarian 106% | T-47D breast 98.6% | BT-549 breast 89.1% | MDA-MB-435 melanoma 104% | SW-620 colon 97.9% | MCF7 breast 95.4% | HCT-116 colon 90.9% | HCC-2998 colon 117% | KM12 colon 105%

O=C(O)c1ccc(-n2cc(CNc3ccc(Oc4ccccc4)cc3)c(-c3ccccc3)n2)cc1
inactive: SR leukemia 38.6% | RPMI-8226 leukemia 73% | OVCAR-8 ovarian 92.3% | OVCAR-5 ovarian 98.9% | OVCAR-4 ovarian 81.4% | SK-OV-3 ovarian 112% | IGROV1 ovarian 86.4% | OVCAR-3 ovarian 86.9% | HS 578T breast 105% | NCI/ADR-RES ovarian 90.1% | T-47D breast 75% | BT-549 breast 83.1% | MDA-MB-435 melanoma 94.2% | SW-620 colon 99.4% | MCF7 breast 85.4% | HCT-116 colon 88.5% | HCC-2998 colon 120% | KM12 colon 80.3%

COc1cc(-c2nn(-c3ccc(NC(=O)NCCCNC(=O)c4ccccc4)cc3)cc2-c2ccncc2)ccc1Cl
inactive: SR leukemia 20.2% | OVCAR-8 ovarian 20.6% | OVCAR-5 ovarian 53% | OVCAR-4 ovarian 44.4% | SK-OV-3 ovarian 23.8% | IGROV1 ovarian 38.1% | OVCAR-3 ovarian 20.6% | HS 578T breast 40% | NCI/ADR-RES ovarian 69.4% | T-47D breast 67.5% | BT-549 breast 22.8% | SW-620 colon 33.3% | MCF7 breast 12.8% | HCC-2998 colon 32% | KM12 colon 20%
active: RPMI-8226 leukemia -3.49% | MDA-MB-435 melanoma 2.49% | HCT-116 colon 9.58%

COc1ccc(/C=C2\CCCC3=C2NC(N)=NC3c2ccc(OC)c(OC)c2)cc1OC (stereo unspecified)
inactive: SR leukemia 28.1% | RPMI-8226 leukemia 15.2% | OVCAR-8 ovarian 10.6% | OVCAR-5 ovarian 74.4% | OVCAR-4 ovarian 53.4% | SK-OV-3 ovarian 44.1% | IGROV1 ovarian 57.1% | OVCAR-3 ovarian 10.8% | HS 578T breast 87.9% | NCI/ADR-RES ovarian 25.1% | T-47D breast 78.6% | BT-549 breast 36.1% | MDA-MB-435 melanoma 30.8% | SW-620 colon 40.7% | MCF7 breast 27.6% | HCC-2998 colon 88% | KM12 colon 32.1%
active: HCT-116 colon 7.91%

CC1CCCC(C(=O)O)C1C(=O)O (stereo unspecified)
inactive: SR leukemia 98.9% | RPMI-8226 leukemia 94.1% | OVCAR-8 ovarian 94.4% | OVCAR-5 ovarian 99.8% | OVCAR-4 ovarian 103% | SK-OV-3 ovarian 90.4% | IGROV1 ovarian 106% | OVCAR-3 ovarian 110% | HS 578T breast 95.4% | NCI/ADR-RES ovarian 102% | T-47D breast 90.9% | BT-549 breast 95.9% | MDA-MB-435 melanoma 102% | SW-620 colon 98.9% | MCF7 breast 103% | HCT-116 colon 99.5% | HCC-2998 colon 92.9% | KM12 colon 106%

CCOC(=O)c1cc(C(=O)c2cc(OC)c(OC)c(OC)c2)n2c1ccc1c3cccnc3ccc12
active: MDA-MB-435 melanoma 8.8%
inactive: SR leukemia 17.5% | RPMI-8226 leukemia 61.8% | OVCAR-8 ovarian 56.2% | OVCAR-5 ovarian 91.9% | OVCAR-4 ovarian 89.7% | SK-OV-3 ovarian 78.1% | IGROV1 ovarian 67.8% | OVCAR-3 ovarian 61.5% | HS 578T breast 72.8% | NCI/ADR-RES ovarian 33.9% | T-47D breast 50.7% | BT-549 breast 68.9% | SW-620 colon 23.6% | MCF7 breast 28.8% | HCT-116 colon 21.6% | HCC-2998 colon 81.9% | KM12 colon 41.5%

COc1cc(Cc2cc(-c3ccccc3)n[nH]c2=O)cc(OC)c1OC
inactive: SR leukemia 25% | RPMI-8226 leukemia 53.5% | OVCAR-8 ovarian 75.2% | OVCAR-5 ovarian 93.1% | OVCAR-4 ovarian 70.1% | SK-OV-3 ovarian 71.2% | IGROV1 ovarian 63.3% | OVCAR-3 ovarian 47.2% | HS 578T breast 68.2% | NCI/ADR-RES ovarian 28.8% | T-47D breast 40.5% | BT-549 breast 54.1% | MDA-MB-435 melanoma 11% | SW-620 colon 33% | MCF7 breast 34.9% | HCT-116 colon 16.3% | HCC-2998 colon 79.1% | KM12 colon 48.8%

CCOC(=O)C1=CSC2=NC3=C(CCC/C3=C\c3ccc(Cl)cc3)C(c3ccc(Cl)cc3)N12 (stereo unspecified)
inactive: SR leukemia 89.6% | OVCAR-8 ovarian 93.7% | OVCAR-5 ovarian 103% | OVCAR-4 ovarian 94.7% | SK-OV-3 ovarian 94.7% | IGROV1 ovarian 109% | OVCAR-3 ovarian 100% | HS 578T breast 91.9% | NCI/ADR-RES ovarian 98.1% | T-47D breast 77.4% | BT-549 breast 98.4% | MDA-MB-435 melanoma 79.1% | SW-620 colon 100% | MCF7 breast 31.3% | HCT-116 colon 49.7% | HCC-2998 colon 101% | KM12 colon 66.7%
active: RPMI-8226 leukemia 6.15%

CC(C)Cc1ccc([C@H](C)C(=O)O)cc1
inactive: SR leukemia 99.9% | RPMI-8226 leukemia 115% | OVCAR-8 ovarian 107% | OVCAR-5 ovarian 107% | OVCAR-4 ovarian 115% | SK-OV-3 ovarian 119% | IGROV1 ovarian 116% | OVCAR-3 ovarian 111% | HS 578T breast 110% | NCI/ADR-RES ovarian 108% | T-47D breast 102% | BT-549 breast 107% | MDA-MB-435 melanoma 103% | SW-620 colon 110% | MCF7 breast 94.8% | HCT-116 colon 103% | HCC-2998 colon 108% | KM12 colon 108%

COc1cccc(N=Nc2cccc(OC)c2)c1
inactive: SR leukemia 92.8% | RPMI-8226 leukemia 87% | OVCAR-8 ovarian 96.2% | OVCAR-5 ovarian 90.6% | OVCAR-4 ovarian 104% | SK-OV-3 ovarian 84.6% | IGROV1 ovarian 89.6% | OVCAR-3 ovarian 102% | HS 578T breast 79.8% | NCI/ADR-RES ovarian 105% | T-47D breast 70.2% | BT-549 breast 85% | MDA-MB-435 melanoma 98.6% | SW-620 colon 94.2% | MCF7 breast 78.8% | HCT-116 colon 84.8% | HCC-2998 colon 88.6% | KM12 colon 95.8%

O=C(Nc1cccc2c1CCCC2)c1cc2ccccc2cc1O
inactive: SR leukemia 18% | OVCAR-8 ovarian 55.9% | OVCAR-5 ovarian 103% | OVCAR-4 ovarian 56.8% | SK-OV-3 ovarian 37% | IGROV1 ovarian 32.1% | OVCAR-3 ovarian 28.2% | HS 578T breast 47.5% | NCI/ADR-RES ovarian 11.7% | T-47D breast 32.4% | BT-549 breast 27.4% | MDA-MB-435 melanoma 41.8% | SW-620 colon 51.4% | MCF7 breast 62.6% | HCC-2998 colon 59.1% | KM12 colon 49.9%
active: RPMI-8226 leukemia 8.51% | HCT-116 colon 6.56%
